PubChem BioAssay AID504809 (National Center for Advancing Translational Sciences (NCATS), 2011)
Inconclusive results are not listed. A number with no mark means an inactive call. Activity calls are given as the source filed them. Calls come from the whole dose curve; as a rule, active = well fitted curve in the direction sought with a large enough effect; inconclusive = small, poorly fitted or top-dose-only effect, or another doubt; inactive = no such curve, though single readings can be large or run the other way.

Assay: Followup screen for small molecules that induce DNA re-replication in MCF 10A normal breast cells
Details: MCF 10A DNA re-replication, Hoechst nuclear intensity, 48 h; series mostly up to 46.1 µM; re-replication activation: at the top concentration
Description: NIH Molecular Libraries Probe Production Network [MLPCN] NIH Chemical Genomics Center [NCGC] MLPCN Grant: Fast Track K99 CA136555 Assay Provider: Melvin DePamphilis, NICHD, NIH Assay Overview Eukaryotic cells normally restrict genome duplication to once per cell division. When this process is aberrant, DNA re-replication occurs when cells reinitiate DNA replication before the first round of replication is complete. DNA re-replication induces the DNA damage response, arrests cell proliferation, and triggers apoptosis. The cell cycle components cyclin A, Cdt-1, Cdc6 and geminin are critical regulators of this process and their misregulation results in DNA re-replication in normal and cancer cells. To identify compounds that induce re-replication in normal cells, an image-based assay was used to measure DNA content of nuclei, as detected by the fluorescent DNA binding dye, Hoechst. Cell nuclei were imaged by a fluorescence scanning plate imager and compounds that induce DNA re-replication were identified by the increase of nuclei with elevated fluorescence intensity.
Assay Protocol Summary For screening, 250 cells in 5 uL/well were dispensed into black clear 1536-well plates (Aurora) using a solenoid-based dispenser. Following transfer of 23 nL compound or DMSO vehicle by a pin tool, the plates were incubated 48 hr at 37 C and 5% CO2. After addition of 1 uL/well Hoescht stain, the plates were incubated 40 min at 37 C, 5% CO2 and total intensity of fluorescent objects (nuclei) were enumerated by an Acumen Explorer Ex3 (TTP LabTech) fluorescence scanning plate imager (405 nm excitation, 500-530 nm emission). Keywords: NIH Roadmap, MLPCN, MLI, MLSMR, qHTS, NCGC, DNA replication, cancer

With `CC(C)NP(=O)(NC(C)C)OP(=O)(NC(C)C)NC(C)C` as the compound, how does the “re-replication activation” value read?
The value was -3.1%.

For `COc1cc([C@@H]2c3cc4c(cc3[C@H](O)[C@@H]3COC(=O)[C@H]23)OCO4)cc(OC)c1OC`, which Potency is on record?
The Potency was 26.8 nM (active).

For `NCC#Cc1ccccc1`, which “re-replication activation” value is on record?
The value was 14.6%.
